In the library only some 2% were active in any assay of this set; here they are far more common.
PKA-R2B activ: activators of PKA-R2B holoenzyme, primary screen, biochemical, fluorescence polarization, Cy5-IP20, human; cAMP-dependent protein kinase catalytic subunit beta (Homo sapiens) + cAMP-dependent …; PKA-R2B holoenzyme dissociation; R2B truncated from residue 108, S112A mutant; 0% DMSO only, 100% 113 µM cGMP; activation, % at 11.4 µM; 0.079% of 340,000 active; AID 504700, 2011;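 active = activation above a cutoff set at the mean over all compounds plus 3 SD, cut at about 18% in these data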;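 note: higher means more holoenzyme dissociation and a rise in polarization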
Target sequence (P31323 whole entry, looked up, other chains not shown, the tested form may be a part): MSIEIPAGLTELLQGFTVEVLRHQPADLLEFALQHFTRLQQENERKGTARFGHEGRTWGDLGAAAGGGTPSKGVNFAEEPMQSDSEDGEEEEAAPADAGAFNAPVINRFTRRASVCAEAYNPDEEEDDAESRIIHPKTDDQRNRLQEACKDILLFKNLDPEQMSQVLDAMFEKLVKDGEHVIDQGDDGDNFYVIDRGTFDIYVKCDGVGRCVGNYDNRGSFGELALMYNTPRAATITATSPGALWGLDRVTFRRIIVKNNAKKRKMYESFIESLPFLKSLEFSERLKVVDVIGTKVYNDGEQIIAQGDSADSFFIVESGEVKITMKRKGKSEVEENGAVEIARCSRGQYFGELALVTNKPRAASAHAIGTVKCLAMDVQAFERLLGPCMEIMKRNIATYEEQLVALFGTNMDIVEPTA
SUMO Mot1 rescue: yeast Mot1-301 growth rescue at high temperature, primary screen, SUMOylation pathway inhibitor project, S. cerevisiae, ATP luminescence, 38.5C; S. cerevisiae Mot1-301 growth rescue; percent above DMSO median, 100 means doubled; growth rescue, % at 18.8 µM; 1% of 320,000 active; AID 2716, 2010;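 active = every valid replicate shows activation above 250% relative to neutral control wells; inactive = the rest, any valid replicate at or below 250%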
PKA-R1A act: activators of PKA-R1A holoenzyme, primary screen, biochemical, fluorescence polarization, Cy5-IP20, bovine R1A, mouse PKAc; cAMP-dependent protein kinase type I-alpha regulatory subunit (Bos taurus) + …; PKA-R1A dissociation; scaled: DMSO 0%, 113 µM cGMP 100%; activation, % at 11.4 µM; 0.083% of 340,000 active; AID 504707, 2011;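 active = percent activation above the mean of all tested compounds plus 3 SD, cut at about 19% in these data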;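 note: higher means more PKAc released from R1A so a rise in polarization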
MsrA inhibitor: bovine MsrA enzyme inhibitors, primary screen, biochemical, absorbance, HTS. purified bovine MsrA, absorbance read-out. inhibition, % at 15.5 µM. 0.75% of 360,000 active. AID 651718, 2012
bovine MsrA act: bovine MsrA enzyme activators, primary screen, biochemical, absorbance, HTS | purified bovine MsrA, absorbance read-out | activation, % at 10.6 µM | 0.3% of 360,000 active | AID 602163, 2012; in the data active = activation above about 7.5%
MsrA inh confirm: bovine MsrA inhibitors, retest, confirmation, biochemical, absorbance, HTS; shares compounds with MsrA inhibitor; inhibition, % at 15.5 µM; 41% of 2,300 active; purified bovine MsrA, absorbance read-out; AID 651822, 2012;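 note: coupled to thioredoxin reductase with NADPH and selenocystamine and DMSO as substrate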
Hits are given with their value; – = inactive; · = no result given. Cut-off read from the data, not from the text of the source, unless noted: active = inhibition above about 4.5%; inactive = the rest.

SMILES	PKA-R2B activ	SUMO Mot1 rescue	PKA-R1A act	MsrA inhibitor	bovine MsrA act	MsrA inh confirm
CCCCC(=O)Nc1nc(C)c(C(C)=O)s1	–	–	–	–	–	·
On1c(-c2ccccc2Cl)nc2ccccc21	–	–	–	–	–	·
CSc1ccc(/C=C/C(=O)OCC(=O)NC(C)C)cc1	·	–	·	5.5	–	–
CCCCCCCCN1C(=O)[C@@H](CC(=O)NCc2ccc(C)o2)C[C@@]2(C(=O)OC)C1=C[C@H](C1CCCC1)O[C@@H]2C	·	·	·	–	·	·
CCCNC(=O)C1(C)CCN(Cc2ccc(OCc3ccccc3)cc2)C1 (stereo not given)	·	·	·	–	–	·
COC(=O)C1=C(C)N(Cc2ccc(F)cc2)C(=S)NC1c1ccc(Cl)cc1 (stereo not given)	·	·	·	–	·	·
COc1cccc(-c2cnc(C(O)c3c(C)cc(C)cc3C)[nH]2)c1 (stereo not given)	·	·	·	–	–	·
Cc1ncc(CO)c(/C=N/Nc2cccc(Cl)n2)c1O	–	–	–	9.4	–	–
Cc1cc(C(=O)N/N=C/C=C/c2cccc([N+](=O)[O-])c2)n[nH]1	–	–	–	5.9	–	–
N#CC(C#N)=Cc1c[nH]c(=O)c(C#N)c1Nc1ccccc1	·	–	·	5.4	–	–
N#Cc1c(/N=C/c2ccc(-c3ccccc3C(=O)O)o2)sc2c1CCCC2	–	–	–	–	–	·
CC(=O)c1c(C(=O)O)c2ccccc2[nH]c1=O	–	–	–	5.1	–	–
CC(C)C[C@H]1COc2cc(NCc3ccc(Cl)c(Cl)c3)ccc2S(=O)(=O)N1	·	·	·	–	·	·
COc1ccc(CN2CCN(c3cc(C)nc4c5c(C)cc(C)nc5nn34)CC2)cc1F	–	–	–	–	–	·
NC(=O)NC(=O)CC1S/C(=N/N=C/c2ccccc2)NC1=O (stereo not given)	–	–	–	5.3	–	–
Nc1ccc(-c2cnc(-c3ccc(N)cc3)nc2)cc1	–	–	–	8.6	–	7.6
O=C(NCc1ccco1)C1CCCN(S(=O)(=O)c2ccc(Br)cc2)C1 (stereo not given)	–	–	–	–	–	·
O=C(CCc1c[nH]c2ccccc12)Nc1ccc(Oc2cccnc2)cc1	·	·	·	–	·	·
CC(=O)c1sc(NC(=O)C=C(C)C)nc1C	–	–	–	5.3	–	–
O=C(O)c1cccc(Cn2c(Cl)c(/C=N/NC(=O)c3ccccc3)sc2=O)c1	–	–	–	5.7	–	5.1
O=C1N=C(N2CCOCC2)S/C1=C/c1cccs1	–	–	–	5.4	–	5.4
O=c1c(Cl)c(N2CCOCC2)cnn1-c1nc2ccccc2[nH]1	–	–	–	4.8	–	–
COc1ccc(NC(=O)CCCC(=O)c2ccccc2)cc1OC	–	–	–	–	–	·
CN(C)CC(C)(C)CN=Cc1c(O)[nH]c2ccccc12	–	–	–	6.0	–	–
Cc1cccc(NC2=NC3(CCCCC3)N=C(N)N2)c1	–	–	–	–	–	·
COc1cc(/C=C2/NC(=O)N(Cc3ccccc3F)C2=O)cc(OC)c1O	–	–	–	5.0	–	–
Cc1nnc(NC(=O)c2ccccc2F)s1	–	–	–	–	–	·
CCCc1cc(=O)oc2c3c(cc(OCC(=O)N4CCC(C(=O)O)CC4)c12)OC(C)(C)CC3	·	·	·	5.0	–	–
COc1cc(/C=C2\NC(=O)NC2=O)cc(Br)c1OC	–	–	–	–	–	·

Screening results (PubChem BioAssay)
